# The supplement of paper PMC4022240
# ± gives the standard deviation.
# T1: HaloTag-ATRX ADD domain (163-292)
# T1 chain: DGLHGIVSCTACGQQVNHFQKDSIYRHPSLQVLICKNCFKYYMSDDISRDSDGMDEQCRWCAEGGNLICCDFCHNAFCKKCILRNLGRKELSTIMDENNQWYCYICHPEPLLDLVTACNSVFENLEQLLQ
# Tests used:
# Experiment in all cases: peptide microarray binding signal (635 nm), min-max normalized on array (fraction of array maximum); higher = stronger binding
# Conditions in all cases: peptide region: H2B 17-29
# [1] = molecular target: T1, HaloTag-ATRX ADD domain (163-292)
# Method: (§1)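 Histone 13-mer peptides were synthesized as cellulose conjugates with a C-terminal 20-atom PEG linker and printed in triplicate on nitrocellulose. The sequence given is the unmodified backbone; PTMs (Kme1/2/3, Kac, Sph/Tph, Rme/Rme2a/Rme2s, Rcit) are listed in the label and the 'peptide modifications' condition. Slides were probed at 4 °C for 1 h with biotin-labelled (HQ)5-HaloTag reader fusions (ATRX-ADD, ING2-PHD) then streptavidin-Alexa647, or with rabbit histone antibodies then anti-rabbit Alexa647. The mean 635 nm signal of the triplicate spots was scaled 0-1 between the lowest and highest values on each array.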
# [2] = molecular target: HaloTag-ING2 PHD (mouse Ing2 200-280)
# Method: as §1
# [3] = molecular target: anti-H3K4me3 antibody ab8580
# Method: as §1
# [4] = molecular target: anti-H3K9me3 antibody ab8898
# Method: as §1
# [5] = peptide modifications: H2BK20ac H2BK23ac, binder concentration: 50 nM
# [6] = peptide modifications: H2BK20ac H2BK23ac, binder concentration: 500 nM
# [7] = peptide modifications: H2BK20ac H2BK23ac, binder concentration: 10 nM
# [8] = peptide modifications: H2BK20ac H2BK23ac, binder concentration: 100 nM
# [9] = peptide modifications: H2BK20ac H2BK23ac, binder concentration: 1:2,000 dilution
# [10] = peptide modifications: H2BK20ac H2BK23ac, binder concentration: 1:10,000 dilution
# [11] = peptide modifications: H2BK20ac H2BK27ac H2BK28ac, binder concentration: 1:2,000 dilution
# [12] = peptide modifications: H2BK20ac H2BK27ac H2BK28ac, binder concentration: 1:10,000 dilution
# [13] = peptide modifications: H2BK20ac H2BK23ac H2BK28ac, binder concentration: 1:2,000 dilution
# [14] = peptide modifications: H2BK20ac H2BK23ac H2BK28ac, binder concentration: 1:10,000 dilution
# [15] = peptide modifications: H2BK20ac H2BK24ac H2BK27ac H2BK28ac, binder concentration: 1:2,000 dilution
# [16] = peptide modifications: H2BK20ac H2BK24ac H2BK27ac H2BK28ac, binder concentration: 1:10,000 dilution
# [17] = peptide modifications: H2BK20ac H2BK28ac, binder concentration: 1:2,000 dilution
# [18] = peptide modifications: H2BK20ac H2BK28ac, binder concentration: 1:10,000 dilution
# [19] = peptide modifications: H2BK20ac H2BK24ac H2BK27ac, binder concentration: 1:2,000 dilution
# [20] = peptide modifications: H2BK20ac H2BK24ac H2BK27ac, binder concentration: 1:10,000 dilution
# [21] = binder concentration: 1:2,000 dilution
# [22] = binder concentration: 1:10,000 dilution
# [23] = peptide modifications: H2BK23ac H2BK24ac H2BK27ac H2BK28ac, binder concentration: 1:2,000 dilution
# [24] = peptide modifications: H2BK23ac H2BK24ac H2BK27ac H2BK28ac, binder concentration: 1:10,000 dilution
# [25] = peptide modifications: H2BK20ac H2BK23ac H2BK24ac, binder concentration: 1:2,000 dilution
# [26] = peptide modifications: H2BK20ac H2BK23ac H2BK24ac, binder concentration: 1:10,000 dilution
binder,measurement,setting,value
AVTKAQKKDGKKR [H2B 17-29 A V T Kac A Q K Kac D G K K R],peptide microarray binding signal,[1]; [5],0.00342 ± 3.7e-05
same,peptide microarray binding signal,[1]; [6],0.00562 ± 0.00013
same,peptide microarray binding signal,[2]; [7],0.00651 ± 0.00014
same,peptide microarray binding signal,[2]; [8],0.00468 ± 0.0004
same,peptide microarray binding signal,[3]; [9],0.00213 ± 0.0003
same,peptide microarray binding signal,[3]; [10],0.000685 ± 1.5e-05
same,peptide microarray binding signal,[4]; [9],0.000544 ± 1.7e-05
same,peptide microarray binding signal,[4]; [10],0.000865 ± 9e-06
AVTKAQKKDGKKR [H2B 17-29 A V T Kac A Q K K D G Kac Kac R],peptide microarray binding signal,"[1]; peptide modifications: H2BK20ac H2BK27ac H2BK28ac, binder concentration: 50 nM",0.00398 ± 4.1e-05
same,peptide microarray binding signal,"[1]; peptide modifications: H2BK20ac H2BK27ac H2BK28ac, binder concentration: 500 nM",0.00567 ± 0.00013
same,peptide microarray binding signal,"[2]; peptide modifications: H2BK20ac H2BK27ac H2BK28ac, binder concentration: 10 nM",0.003819 ± 3.5e-05
same,peptide microarray binding signal,"[2]; peptide modifications: H2BK20ac H2BK27ac H2BK28ac, binder concentration: 100 nM",0.00404 ± 0.00021
same,peptide microarray binding signal,[3]; [11],0.000812 ± 0.00014
same,peptide microarray binding signal,[3]; [12],0.00114 ± 1.2e-05
same,peptide microarray binding signal,[4]; [11],0.0005135 ± 4.8e-06
same,peptide microarray binding signal,[4]; [12],0.00075 ± 7.9e-06
AVTKAQKKDGKKR [H2B 17-29 A V T Kac A Q Kac K D G K Kac R],peptide microarray binding signal,"[1]; peptide modifications: H2BK20ac H2BK23ac H2BK28ac, binder concentration: 50 nM",0.00429 ± 0.00027
same,peptide microarray binding signal,"[1]; peptide modifications: H2BK20ac H2BK23ac H2BK28ac, binder concentration: 500 nM",0.00667 ± 0.00058
same,peptide microarray binding signal,"[2]; peptide modifications: H2BK20ac H2BK23ac H2BK28ac, binder concentration: 10 nM",0.0115 ± 0.00023
same,peptide microarray binding signal,"[2]; peptide modifications: H2BK20ac H2BK23ac H2BK28ac, binder concentration: 100 nM",0.0129 ± 0.0013
same,peptide microarray binding signal,[3]; [13],0.00221 ± 0.00083
same,peptide microarray binding signal,[3]; [14],0.00097 ± 9.9e-06
same,peptide microarray binding signal,[4]; [13],0.000634 ± 2e-05
same,peptide microarray binding signal,[4]; [14],0.00104 ± 4.3e-05
AVTKAQKKDGKKR [H2B 17-29 A V T Kac A Q K Kac D G Kac Kac R],peptide microarray binding signal,"[1]; peptide modifications: H2BK20ac H2BK24ac H2BK27ac H2BK28ac, binder concentration: 50 nM",0.00276 ± 5.2e-05
same,peptide microarray binding signal,"[1]; peptide modifications: H2BK20ac H2BK24ac H2BK27ac H2BK28ac, binder concentration: 500 nM",0.00419 ± 0.00026
same,peptide microarray binding signal,"[2]; peptide modifications: H2BK20ac H2BK24ac H2BK27ac H2BK28ac, binder concentration: 10 nM",0.00436 ± 0.00021
same,peptide microarray binding signal,"[2]; peptide modifications: H2BK20ac H2BK24ac H2BK27ac H2BK28ac, binder concentration: 100 nM",0.00489 ± 0.00035
same,peptide microarray binding signal,[3]; [15],0.000472 ± 1.7e-05
same,peptide microarray binding signal,[3]; [16],0.000856 ± 8.9e-06
same,peptide microarray binding signal,[4]; [15],0.000468 ± 1.8e-05
same,peptide microarray binding signal,[4]; [16],0.000692 ± 7.3e-06
AVTKAQKKDGKKR [H2B 17-29 A V T Kac A Q K K D G K Kac R],peptide microarray binding signal,"[1]; peptide modifications: H2BK20ac H2BK28ac, binder concentration: 50 nM",0.00245 ± 3.9e-05
same,peptide microarray binding signal,"[1]; peptide modifications: H2BK20ac H2BK28ac, binder concentration: 500 nM",0.00848 ± 0.00061
same,peptide microarray binding signal,"[2]; peptide modifications: H2BK20ac H2BK28ac, binder concentration: 10 nM",0.00328 ± 6.2e-05
same,peptide microarray binding signal,"[2]; peptide modifications: H2BK20ac H2BK28ac, binder concentration: 100 nM",0.00446 ± 0.00022
same,peptide microarray binding signal,[3]; [17],0.00126 ± 0.00023
same,peptide microarray binding signal,[3]; [18],0.000799 ± 8.3e-06
same,peptide microarray binding signal,[4]; [17],0.000393 ± 7.7e-06
same,peptide microarray binding signal,[4]; [18],0.000461
AVTKAQKKDGKKR [H2B 17-29 A V T Kac A Q Kac K D G K K R],peptide microarray binding signal,[1]; [5],0.00492 ± 0.00049
same,peptide microarray binding signal,[1]; [6],0.002 ± 0.0004
same,peptide microarray binding signal,[2]; [7],0.00477 ± 0.00013
same,peptide microarray binding signal,[2]; [8],0.00333 ± 0.00048
same,peptide microarray binding signal,[3]; [9],0.000321 ± 3.2e-05
same,peptide microarray binding signal,[3]; [10],0.00097 ± 7e-05
same,peptide microarray binding signal,[4]; [9],0.000408 ± 6.9e-06
same,peptide microarray binding signal,[4]; [10],0.000634 ± 1.2e-05
AVTKAQKKDGKKR [H2B 17-29 A V T Kac A Q K Kac D G Kac K R],peptide microarray binding signal,"[1]; peptide modifications: H2BK20ac H2BK24ac H2BK27ac, binder concentration: 50 nM",0.00335 ± 0.0001
same,peptide microarray binding signal,"[1]; peptide modifications: H2BK20ac H2BK24ac H2BK27ac, binder concentration: 500 nM",0.00514 ± 0.00021
same,peptide microarray binding signal,"[2]; peptide modifications: H2BK20ac H2BK24ac H2BK27ac, binder concentration: 10 nM",0.0031 ± 0.00013
same,peptide microarray binding signal,"[2]; peptide modifications: H2BK20ac H2BK24ac H2BK27ac, binder concentration: 100 nM",0.00255 ± 0.00012
same,peptide microarray binding signal,[3]; [19],0.00289 ± 0.00021
same,peptide microarray binding signal,[3]; [20],0.00143 ± 2.4e-05
same,peptide microarray binding signal,[4]; [19],0.000649 ± 5.6e-05
same,peptide microarray binding signal,[4]; [20],0.0011 ± 1.1e-05
AVTKAQKKDGKKR [H2B 17-29 A V T K A Q K K D G K K R],peptide microarray binding signal,[1]; binder concentration: 50 nM,0.00972 ± 0.00026
same,peptide microarray binding signal,[1]; binder concentration: 500 nM,0.0111 ± 0.00017
same,peptide microarray binding signal,[2]; binder concentration: 10 nM,0.0152 ± 0.0002
same,peptide microarray binding signal,[2]; binder concentration: 100 nM,0.00666 ± 0.00025
same,peptide microarray binding signal,[3]; [21],0.0021 ± 7.2e-05
same,peptide microarray binding signal,[3]; [22],0.00428 ± 3.3e-05
same,peptide microarray binding signal,[4]; [21],0.00118 ± 1.6e-05
same,peptide microarray binding signal,[4]; [22],0.00421 ± 8.6e-05
AVTKAQKKDGKKR [H2B 17-29 A V T K A Q Kac Kac D G Kac Kac R],peptide microarray binding signal,"[1]; peptide modifications: H2BK23ac H2BK24ac H2BK27ac H2BK28ac, binder concentration: 50 nM",0.00486 ± 0.00032
same,peptide microarray binding signal,"[1]; peptide modifications: H2BK23ac H2BK24ac H2BK27ac H2BK28ac, binder concentration: 500 nM",0.0102 ± 0.00019
same,peptide microarray binding signal,"[2]; peptide modifications: H2BK23ac H2BK24ac H2BK27ac H2BK28ac, binder concentration: 10 nM",0.00722 ± 0.00059
same,peptide microarray binding signal,"[2]; peptide modifications: H2BK23ac H2BK24ac H2BK27ac H2BK28ac, binder concentration: 100 nM",0.0164 ± 0.00086
same,peptide microarray binding signal,[3]; [23],0.00215 ± 0.00011
same,peptide microarray binding signal,[3]; [24],0.00205 ± 0.00011
same,peptide microarray binding signal,[4]; [23],0.00101 ± 6.9e-05
same,peptide microarray binding signal,[4]; [24],0.00138 ± 1.4e-05
AVTKAQKKDGKKR [H2B 17-29 A V T Kac A Q Kac Kac D G K K R],peptide microarray binding signal,"[1]; peptide modifications: H2BK20ac H2BK23ac H2BK24ac, binder concentration: 50 nM",0.00661 ± 0.00032
same,peptide microarray binding signal,"[1]; peptide modifications: H2BK20ac H2BK23ac H2BK24ac, binder concentration: 500 nM",0.0168 ± 0.0019
same,peptide microarray binding signal,"[2]; peptide modifications: H2BK20ac H2BK23ac H2BK24ac, binder concentration: 10 nM",0.0274 ± 0.0038
same,peptide microarray binding signal,"[2]; peptide modifications: H2BK20ac H2BK23ac H2BK24ac, binder concentration: 100 nM",0.0204 ± 0.0078
same,peptide microarray binding signal,[3]; [25],0.00636 ± 0.0011
same,peptide microarray binding signal,[3]; [26],0.0024 ± 0.00011
same,peptide microarray binding signal,[4]; [25],0.00204 ± 0.00015
same,peptide microarray binding signal,[4]; [26],0.00208 ± 8.4e-05
